From PubChem BioAssay
Pf growth 96h = P. falciparum growth inhibition at 96 hour, primary screen for plastid delayed-death inhibitors; P. falciparum luciferase reporter growth, 96 h; 320,000 compounds, 6.9% hits; Potency, µM (titrated, usually from 28.7 µM), for inactives: at the top dose activity change, negative = inhibition, most hits filed as inhibitors; also: potency is read from the fitted curve at half-maximal effect
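Infected RBCs, 2% Hct / 0.05% parasitemia final; luciferase-reporter P. falciparum; cpd 96 h, 37 C, 5% CO2; luciferase detection reagent; luminescence.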
HCMV inh = inhibitors of human cytomegalovirus | HFF cells, HCMV-luciferase reporter, 72 h; hits give low values | activity change, negative = inhibition, % at 57.5 µM | 410,000 compounds, 4.5% hits | AID 1259415; in the data active = activity change below about -60%; inconclusive = no clear call, values can overlap the other calls; inactive = above about -39%
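Compounds were evaluated in HFFs infected with an HCMV luciferase reporter virus (MOI 1 PFU/cell). Luciferase in lysates collected 72 h post infection served as the replication measure.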
Lassa entry inh = inhibitors of Lassa virus binding or cell entry; Lassa virus pseudotype entry inhibition, cell reporter; Potency, µM (doses to about 37.9 µM), for the others: top-dose activity change, negative = inhibition, actives largely listed as inhibitors; 300,000 compounds, 1.2% hits; AID 540256; calls by dose curve; tested in HEK293 cells; also: potency is read from the fitted curve at half-maximal effect; nearly all actives have a fitted effect of over 50% in size
HCV inhibitor = blocks hepatitis C virus | Huh7.5.1 HCVcc-Cre infection, luciferase reporter, 44 h | Potency, µM (doses to about 41.8 µM), for the others: at the top dose activity change, negative = inhibition, most hits filed as inhibitors | 340,000 compounds, 3.4% hits | AID 651820; also: potency is read from the fitted curve at half-maximal effect
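1,000 cells/well; 4 h culture; + compound; + HCVcc-Cre (~0.5 moi); 44 h; luciferase substrate, RT 15 min; read 15 sec.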
MARV entry inh = Marburg virus entry inhibition | Potency, µM (titrated, usually from 37.8 µM), inactives show at the top dose activity change, negative = inhibition, usual class: inhibitors | AID 540276 | Marburg virus pseudotyped entry inhibition, cell reporter | 300,000 compounds, 1.8% hits; calls by dose curve; tested in HEK293 cells; also: potency is read from the fitted curve at half-maximal effect
Pf growth 48h = P. falciparum growth inhibition at 48 hours (one generation) | Potency, µM (doses to about 28.7 µM), inactives show top-dose activity change, negative = inhibition, actives largely listed as inhibitors | P. falciparum luciferase growth in erythrocytes, 48 h | 310,000 compounds, 5.9% hits | AID 504832; also: potency is read from the fitted curve at half-maximal effect
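Luminescence readout; reporter = integrated firefly luciferase in P. falciparum. RBC culture at 2% hematocrit, 0.1% parasitemia final, 37 C/5% CO2; decreased signal taken as growth inhibition.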
* hit, by the source's call; i = inactive; ? = inconclusive; / = no result given; [ ] = another dose, or the depositor's remark. Compounds with a hit are over-represented: about 14% of the library has one in this group of screens. Unless noted, calls follow the shape of the dose curve; as a rule, active = well fitted inhibition curve with a large enough effect; inconclusive = small, poorly fitted or top-dose-only effect, or another doubt; inactive = no such curve, though single readings can be large or run the other way. % is scaled to controls: 0 for no effect and ±100 for the full control effect.

SMILES	Pf growth 96h	HCMV inh	Lassa entry inh	HCV inhibitor	MARV entry inh	Pf growth 48h
Cc1ccc(S(=O)(=O)Nc2cccc(C(=O)NCC(c3ccco3)N3CCCC3)c2)cc1F (stereo not drawn)	?	-12	?	-24%	?	?
CCc1ccc(NC(=O)C2CCN(S(=O)(=O)c3c(C)noc3/C=C/c3ccco3)CC2)cc1	/	?	2%[46.1 µM]	/	6%[46.1 µM]	/
COC(=O)C1=C(c2ccc(F)cc2F)C[C@@H]2CC[C@H]1N2C(=O)N1CCC(O)(c2ccc(Cl)cc2)CC1	?	?	/	?	/	9.3µM*
CCC(=O)N1c2ccccc2CC1C(=O)NCCc1ccc(SC)cc1 (stereo not drawn)	/	7	12%[46.1 µM]	/	/	/
O=C(c1cnn(-c2cccc(F)c2)c1)c1ccccc1O	142%	66	10%[46.1 µM]	7%	?	69%
O=C1c2ccccc2C(=O)N1CC(=O)N1c2ccccc2Sc2ccc(C(F)(F)F)cc21	-1%	-1	0%	12%	12%	9%
Nc1ccc(Cl)cc1/C(=N\O)c1ccccc1	/	/	/	/	-22%	/
COc1ccc(-c2nc(CNS(=O)(=O)c3ccc(F)cc3)cs2)cc1	/	-73*	?	/	-20%[46.1 µM]	/
CCCCCCN1CC(O)=C(c2ccccc2)C1=N	/	-5	-1%	7%	-2%	-12%
COc1ccc(C2C(=O)N(C3CCCCC3)CC(=O)N2CC2COc3ccccc3O2)cc1 (stereo not drawn)	?	-34	-24%	-12%	-2%	?
COc1ccc(CN2CCC(n3nccc3NC(=O)c3ccc4c(c3)OCO4)CC2)cc1C	58%	-11	/	-20%	/	12µM*
CCOC(=O)c1c(C)oc2c1c(C=NCCO)c(O)c1ccccc12	13µM*	9	?	-8%	?	?
COCCCn1c(=N)c(C(=O)NCc2cccnc2)cc2c(=O)n3cccc(C)c3nc21	/	-10	11%[46.1 µM]	/	7%[46.1 µM]	/
CN1CCN(C(=O)C2CCN(S(=O)(=O)c3cnc[nH]3)CC2)CC1	0%	16	-1%	12%	-12%[46.1 µM]	-5%
COc1cccc(Nc2sc(C(=O)c3ccc(F)cc3)c(N)c2C(=O)NCc2ccc(C)cc2)c1	/	-62*	?	/	/	/
COc1cccc(NC(=O)CSc2nc3ccccc3cc2Cc2ccccc2)c1	7.4µM*	-18	12%	-11%	?	3.3µM*
O=C1CCc2cc(S(=O)(=O)N3CCC(C(=O)NCCC4=CCCCC4)CC3)ccc2N1	0.83µM*	-99*	/	-8%	/	/
CC(C)c1ccc2c(c1)C(N1CCNCC1)Cc1ccc(F)cc1S2 (stereo not drawn)	/	-98*	?	?	?	/
COc1ccc(CN(C)C(=O)c2cc(S(=O)(=O)N3CCOCC3)ccc2N2CCCC2)cc1	?	-37	?	3%	-24%[46.1 µM]	9.3µM*
CN(C)/N=C/c1c(O)ccc2ccccc12	41%	-11	5%	10µM*	15%	/
COc1cccc(CNC(=O)Cc2ccc(NC(=O)N3CCCCc4ccccc43)cc2)c1OC	/	28	-21%[46.1 µM]	/	/	/
COC(=O)Nc1c(-c2ccccc2)nc2ccccn12	/	-23	1%	1%	12%	8%
O=C(O)c1cccc(Nc2c3ccccc3nc3ccccc23)c1	11%	-17	/	-14%	/	?
CCCCNc1ccc2c(c1)OC[C@@H](CC(C)C)NS2(=O)=O	/	5	/	/	/	/
Cc1nn(C(C)C(=O)NC2CCC(C)CC2)c(=O)c2nn(-c3ccccc3)c(C)c12 (stereo not drawn)	16%	-30	/	?	/	-2%
SMILES	Pf growth 96h	HCMV inh	Lassa entry inh	HCV inhibitor	MARV entry inh	Pf growth 48h
Fc1ccc(C(c2nnnn2Cc2ccccc2)N2CCSCC2)cc1 (stereo not drawn)	/	17	?	12%	-28%	?
COc1ccc2c3c([nH]c2c1)[C@@H](CO)N(C(=O)c1ccccc1)CC31CN(C(=O)CC2CC2)C1	/	5	/	/	/	/
CCCCCOc1ccc(C(=O)CCC(=O)NNC(=O)c2ccncc2)cc1	40%	-32	-4%	10%	?	61%
Cc1c(O)nc(SC2CC(=O)N(c3cc(Cl)cc(Cl)c3)C2=O)[nH]c1=O (stereo not drawn)	/	39	-2%	10%	?	/
Cc1oc(C(=O)O)cc1COc1cccc2ccccc12	2.3µM*	11	/	4%	/	5%
NC(=O)CCCn1c(C(=O)c2cc(Cl)c(N)c(Cl)c2)c2ccc(C(F)(F)F)cc2[n+]1[O-]	4.7µM*	-4	/	-13%	/	5.9µM*
Cc1noc(/C=C/c2ccco2)c1S(=O)(=O)N1CCC(C(=O)NC(C)c2ccccc2)CC1 (stereo not drawn)	?	6	/	?	4%	/
Cc1ccccc1NC(=O)c1ccc(C)c(S(=O)(=O)Nc2cccnc2)c1	12%	-20	-5%	15%	2%	2%
CCC(=O)N1CCCC1(C)C(=O)Nc1cc(OC)ccc1OC (stereo not drawn)	/	0	/	/	/	/
Cc1ccc(-c2cc(C)nc3ncnn23)cc1	12µM*	20	/	1%	-2%	/
CSc1nnc2[nH]c(=O)cc(C)n12	/	-6	0%[46.1 µM]	/	/	/
CN(C)[C@@H]1C(=O)C(C(N)=O)=C(O)[C@@]2(O)C(=O)C3=C(O)c4c(O)ccc(Cl)c4[C@@](C)(O)C3C[C@@H]12 (stereo partly drawn)	?	57	-2%	-20%[8.37 µM]	16%	-24%
Clc1ccc(-c2nnnn2-c2ccc(Cl)cc2)cc1	4%	-7	3%[46.1 µM]	-14%	?	-12%
CCOC(=O)c1c(C)oc2c1c(C(c1cccnc1)N1CCCCC1)c(O)c1ccccc12 (stereo not drawn)	/	186	12%	?	0%	?
Cc1nc2scc(-c3ccccc3)c2c(=O)n1N	-20%	?	-3%	0%	-6%	/
CC(=O)N1CCN(c2ccc(NC(=O)c3ccc([N+](=O)[O-])o3)cc2Cl)CC1	5.2µM*	-98*	?	?	?	?
CCN1CCN(CCCNC(=O)c2csc3c2CCCCC3)CC1	15µM*	6	?	-5%	?	2%
CC(C)COc1ccc(C(=O)N/N=C/c2ccoc2)cc1	5.9µM*	35	/	-6%	/	0%
Cc1ccccc1-c1nc(CN2CCCC2c2ccc(F)cc2)c(C)o1 (stereo not drawn)	17%	-23	16%[46.1 µM]	4%	?	10µM*
Cc1ccc(C)c(NC(=O)CN(C)C(=O)Cc2ccccc2)c1	-34%	17	?	35%	9%	-13%
